Common to all, as to assay: NCI-60 one-dose screen, 48 h (100 = growth as untreated, 0 = no growth, -100 = all killed)
What all share (conditions): 10 µM unless noted

Assay [1] deals with DU-145 prostate.
For assay [2], the system named is K-562 leukemia.
Assay [3] has as its system MALME-3M melanoma.
For assay [4], the system named is MDA-MB-231 breast.
Assay [5] has as its system RXF 393 renal.
Assay [6] relates to SF-268 CNS.
The subject of assay [7] is SF-295 CNS.
Assay [8] has as its system SF-539 CNS.
Assay [9] concerns UACC-257 melanoma.
The test system of assay [10] is M14 melanoma.

The values below come from PubChem BioAssay (NCI).

SMILES strings stand for the structures. The panel holds about 83,000 compounds, 20% with a hit somewhere; the sample as a whole holds those more often.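 Growth was measured after 48 h exposure to one concentration of compound in 96-well plates. Values under 10 count as active.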 Unmarked numbers belong to inactive results. The source made the active and inactive calls.

Turning to `CN(Cc1cc(Cl)cc(Cl)c1O)Cc1cc(Cl)cc(Cl)c1O`, the growth in [1] is 68.9%; in assay [2], 98.5%; in assay [3] it was 92.7%; in assay [4], 78.5%; in [5], 81.8%; in assay [6] it was 62.6%. For the same compound, the growth was 58.1% in [7], 81.9% in assay [8], 82.4% in assay [9] and 71% in [10].

Take `O=c1c2c3c(sc2nc(N/N=C/c2cn(-c4ccccc4)nc2-c2ccc(Cl)cc2)n1Cc1ccccc1)CCCC3`: the growth is 116% in assay [1]; 3.49% (active) in assay [2]; 115% in [3]; 113% in assay [4]; 118% in assay [5]; 91.8% in [6]. Moreover, the growth in assay [7] is 62.2%; in assay [8], 95.9%; in assay [9] it was 92%; in [10], 98.1%.

In the case of `Cc1cc(C)nc(SC2=C(Nc3cccc(Cl)c3C)C(=O)N(Cc3ccccc3)C2=O)n1`, the growth was 70.7% [30 µM] in assay [1]; 45.4% [30 µM] in assay [2]; 58% [30 µM] in [3]; 51.6% [30 µM] in assay [4]; 43.3% [30 µM] in assay [5]; 72% [30 µM] in assay [6]. Also, the growth was -5.72% [30 µM] (active) in assay [7], 50.5% [30 µM] in assay [8], 72.3% [30 µM] in assay [9] and 63.1% [30 µM] in assay [10].

As to `O=C1C=C(O)C(=O)C(CC2=C(O)C(=O)C=C(O)C2=O)=C1O`, the growth in [1] is 110%; in assay [2] it was 106%; in [3] it was 108%; in assay [4], 95.8%; in assay [5] it was 110%; in assay [6], 100%. Further, the figures for the growth in [8], in assay [9] and in [10] were 88.5%, 105% and 104%, respectively.

As to `CC(C)CC1C(=O)N2CCC[C@H]2C2(O)O[C@](NC(=O)C3C=C4c5cccc6[nH]c(Br)c(c56)C[C@H]4N(C)C3)(C(C)C)C(=O)N12` (stereo not given in full), the growth in assay [1] is 83.6%; in assay [2] it was 34.5%; in assay [3] it was 74.7%; in [4], 46.3%; in assay [5], 36.8%; in assay [6] it was 55.8%. Besides, the growth in [8] is 73.6%; in assay [9] it was 51%; in assay [10], 66.3%.

Take `N#Cc1c(-c2ccc(Cl)cc2)nc(NN=Cc2ccco2)nc1N1CCOCC1`: the growth is 85.4% in assay [1]; 104% in assay [2]; 42.4% in assay [3]; 74.5% in [4]; 52.2% in [5]; 74.5% in assay [6]. Further, the growth in [7] was 73.8%; in assay [8], 75.3%; in [9], 87.9%; in [10], 71.4%.

On to `COc1cccc(C2=NN3C(C2)c2cc(Br)cc(OC)c2OC32CCN(Cc3ccccc3)CC2)c1` (stereo not given), for which the growth in [1] was 105%; in [2], 105%; in [3] it was 99.7%; in [4], 109%; in [5], 115%; in [6], 94.5%. The growth in [7] is 101%; in assay [8] it was 105%; in assay [9] it was 104%; in [10], 107%.

In the case of `CCOC(=O)c1c(C)oc2ncnc(N3CCN(C(=O)COc4ccc(SC)cc4)CC3)c12`, the growth is 99.6% in [1]; 82.4% in assay [2]; 105% in [3]; 88.6% in [4]; 99.7% in assay [5]; 92.7% in assay [6]. Besides, the growth in assay [7] was 88.2%; in [8], 93.5%; in assay [9], 95%; in [10], 97.9%.

On to `OC(c1cc2cc(Cl)c(Cl)cc2c2cc(C(F)(F)F)ccc12)C1CCCCN1` (stereo not given), for which the growth is -86.2% (active) in assay [1]; -63.5% (active) in assay [2]; -17.6% (active) in [3]; -71.3% (active) in assay [4]; -96.2% (active) in assay [5]; -88.6% (active) in assay [6]. Also, the growth in [8] is -57.9% (active); in [9], -73% (active); in assay [10], -80.9% (active).

For the compound `COc1cccc(-c2nc3sccn3c2-c2ccnc(NCCCNS(=O)(=O)c3cccc(Cl)c3)c2)c1`, the growth is 46.4% in [1]; 22.2% in [2]; 60% in assay [3]; 71.9% in assay [4]; 71.9% in [5]; 52.2% in assay [6]. Moreover, the growth in assay [7] was 21.2%; in assay [8] it was 86.2%; in assay [9], 55.2%; in assay [10], 30.8%.

`O=C1NC(=O)C(c2ccc(Cl)cc2Cl)N1` (stereo not given): the growth in assay [1] was 112%; in assay [2], 102%; in [3] it was 106%; in assay [4], 101%; in [5], 117%; in assay [6], 106%. Also, the growth in assay [7] was 110%; in [8] it was 115%; in assay [9], 112%; in assay [10], 106%.

As for `COc1ccc(C(=O)c2sc3nc(C)cc(C)c3c2N)cc1OC`, the growth in [1] is 90.7%; in [2], 92.6%; in assay [3] it was 83.3%; in assay [4] it was 56.3%; in assay [5] it was 93.9%; in assay [6], 60.1%. For the same compound, the growth in [7] is 89.8%; in assay [8], 92.2%; in assay [9], 95.1%; in [10], 105%.

With `CN(C)CCCNc1c2ccccc2nc2ccccc12`, the growth was 101% in [1]; 96.8% in assay [2]; 100% in assay [3]; 85.2% in assay [4]; 56.4% in assay [5]; 92.9% in assay [6]. Also, the results for the growth in assay [8], in [9] and in [10] were 89.6%, 104% and 98%, respectively.

As to `CCCCCCN(CCCCCC)C(=N)c1ccnc2ccccc12`, the growth in assay [1] was 85.1%; in [2], 16.8%; in [3], 76.2%; in assay [4], 58.1%; in [5], 70.3%; in assay [6], 83.8%. The figures for the growth in assay [8], in assay [9] and in [10] were 79.7%, 69.9% and 18.9%, respectively.

As to `CCn1c(O)c(/C=N/NC(=O)C(C)c2ccc(CC(C)C)cc2)sc1=S` (stereo not given), the growth was 22.1% in [1]; 9.15% (active) in assay [2]; 64.3% in assay [3]; 35.4% in assay [4]; 9.92% (active) in assay [5]; 32.9% in assay [6]. Also, the growth was 15.8% in assay [7], -13.5% (active) in assay [8], 51.9% in assay [9] and 6.26% (active) in [10].

Turning to `CNc1ccc(-c2cc(=O)oc3ccc(Cl)cc23)cc1`, the growth in assay [1] was 18%; in assay [2] it was 11%; in assay [3], 110%; in assay [4] it was 16.2%; in assay [5], 43.1%; in [6], 27.6%. Besides, the growth in assay [7] was 18.1%; in assay [8] it was -2.97% (active); in assay [9], 38%; in assay [10], 25.4%.

Turning to `COc1ccc(C2Nc3c(c(C(C)(C)C)nn3-c3ccccc3)C(=O)CS2)cc1` (stereo not given), the growth in assay [1] was 101%; in assay [2], 98.5%; in [3], 98%; in [4], 94.2%; in assay [5], 103%; in assay [6], 98%. Besides, the growth in assay [8] is 109%; in assay [9], 101%; in assay [10] it was 112%.

Regarding `CC(=O)Nc1ccc(S(=O)(=O)Nc2cccc(-c3nc(-c4ccc(NC(=O)c5cccnc5)cc4Cl)no3)c2)cc1`, the growth in [1] is 54.6%; in assay [2], 18.9%; in assay [3] it was 59.7%; in assay [4] it was 47.5%; in assay [5] it was 76.5%; in assay [6] it was 48.2%. For the same compound, the growth in assay [7] was 42.2%; in assay [8], 7.87% (active); in assay [9], 35%; in [10], 27.1%.

On to `COc1cc(C(=O)Oc2ccccc2OC(=O)c2cc(OC)c(OC)c(OC)c2)cc(OC)c1OC`, for which the growth in assay [1] is 109%; in assay [2], 100%; in assay [3], 130%; in [4] it was 85.5%; in assay [5] it was 89.5%; in assay [6], 84%. The growth in assay [7] was 115%; in [8], 88.5%; in [9], 86.7%; in assay [10] it was 116%.

`CC(=O)Nc1ccc(-n2c(O)c(/C=N/NC(=O)Cc3ccccc3Nc3c(Cl)cccc3Cl)sc2=S)cc1`: the growth in assay [1] was 105%; in assay [2] it was 94.6%; in [3], 108%; in assay [4], 107%; in assay [5], 105%; in assay [6], 94.4%. Also, the growth is 99.4% in [7], 98.4% in assay [8], 103% in [9] and 103% in [10].

For the compound `CCOc1cc2c(cc1OCC)C(c1cc(OC)c(O)cc1Cl)NCC2` (stereo not given), the growth in [1] is 110%; in assay [2], 53.3%; in assay [3] it was 55.2%; in assay [4], 88.6%; in [5], 85.1%; in assay [6] it was 100%. For the same compound, the growth in [8] was 101%; in assay [9] it was 99.2%; in [10] it was 80.2%.

Consider `Cc1ccc(NC(=O)/C=C/c2ccccc2)c(C(N)=O)c1`, for which the growth in [1] is -8.15% (active); in assay [2], 13.1%; in assay [3], 96.6%; in assay [4] it was 52.5%; in assay [5], -9.67% (active); in assay [6] it was 43.3%. Also, the growth was 15.2% in [7], 0.356% (active) in assay [8], 63.2% in [9] and 27% in assay [10].

`NC(=O)c1cc(Cl)ccc1NC(=O)/C=C/c1ccccc1`: the growth was -0.745% (active) in assay [1]; 11.6% in [2]; 67% in assay [3]; 39.2% in [4]; -11.1% (active) in assay [5]; 46.1% in assay [6]. In addition, the growth in assay [8] was -6.33% (active); in assay [9] it was 46.2%; in assay [10], 28.1%.

With `Fc1ccc2[nH]cc(SSc3c[nH]c4ccc(F)cc34)c2c1`, the growth in assay [1] was 90.4%; in assay [2], 23.2%; in assay [3] it was 83.6%; in [4], 42.7%; in assay [5], 14.4%; in assay [6] it was 17.7%. The growth in [7] is -17.2% (active); in assay [8], 36.8%; in [9] it was 78.7%; in assay [10] it was 53.2%.

With `CCN(CC)S(=O)(=O)c1ccc(OC)c(NC(=O)c2[nH]c(C)c3c2CCCCC3=O)c1`, the growth in assay [1] is 72.8%; in assay [2] it was 30%; in assay [3], 60.6%; in assay [4], 43%; in assay [5], 38.9%; in [6], 68.4%. The growth was 34.1% in [7], 36.1% in assay [8], 39.6% in assay [9] and 42.3% in assay [10].

Consider `NC(=O)c1cc(I)ccc1NC(=O)/C=C/c1ccccc1Cl`, for which the growth in assay [1] is -18.8% (active); in assay [2], 5.46% (active); in assay [3], 67.5%; in [4] it was 23.3%; in assay [5] it was -17.9% (active); in assay [6], 36.8%. Further, the growth in assay [8] is -35.7% (active); in [9], 65.7%; in assay [10], 4.96% (active).

Regarding `Cc1cc(Nc2ccc(C)c(Cl)c2)n2nc(C(F)(F)F)nc2n1`, the growth is 42.5% in assay [1]; 54.8% in assay [2]; -15.2% (active) in assay [3]; 2.77% (active) in assay [4]; -9.51% (active) in assay [5]; 39.4% in assay [6]. The growth in assay [8] was 33.1%; in assay [9], 74.4%; in [10] it was 51.7%.
